NR3A LBD binder = modulates the human NR3A ligand-binding domain; NR3A LBD differential scanning fluorimetry, Tm shift; 0% = protein alone, 100% = glycine-bound protein; AID 1259313; Tm shift relative to glycine control, % at 25 µM; 340,000 tested, 2.5% active;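 active means melting temperature shift of at least 10% of the positive control shift, at one fixed dose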
HGIII-sPLA2 inh = Inhibits HGIII-sPLA2 liposome hydrolysis, primary screen | QFRET BODIPY PC-A2 liposome hydrolysis, fluorescence | 370,000 tested, 0.56% active | Q9NZ20 | inhibition, % at 12.2 µM;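 active means inhibition above mean plus 3 SD of compounds lying within the high and low control bounds, cut at about 19% in these data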
FAS TE block = FAS thioesterase (human) inhibition | recombinant FAS-TE, OMFH fluorogenic substrate, fluorescence endpoint | inhibition, % at 15 µM | 360,000 tested, 0.67% active;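 active means compounds whose normalised, plate-corrected inhibition of enzyme fluorescence in the single-dose primary screen is 50% or more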
Target sequence (P49327 whole entry, looked up): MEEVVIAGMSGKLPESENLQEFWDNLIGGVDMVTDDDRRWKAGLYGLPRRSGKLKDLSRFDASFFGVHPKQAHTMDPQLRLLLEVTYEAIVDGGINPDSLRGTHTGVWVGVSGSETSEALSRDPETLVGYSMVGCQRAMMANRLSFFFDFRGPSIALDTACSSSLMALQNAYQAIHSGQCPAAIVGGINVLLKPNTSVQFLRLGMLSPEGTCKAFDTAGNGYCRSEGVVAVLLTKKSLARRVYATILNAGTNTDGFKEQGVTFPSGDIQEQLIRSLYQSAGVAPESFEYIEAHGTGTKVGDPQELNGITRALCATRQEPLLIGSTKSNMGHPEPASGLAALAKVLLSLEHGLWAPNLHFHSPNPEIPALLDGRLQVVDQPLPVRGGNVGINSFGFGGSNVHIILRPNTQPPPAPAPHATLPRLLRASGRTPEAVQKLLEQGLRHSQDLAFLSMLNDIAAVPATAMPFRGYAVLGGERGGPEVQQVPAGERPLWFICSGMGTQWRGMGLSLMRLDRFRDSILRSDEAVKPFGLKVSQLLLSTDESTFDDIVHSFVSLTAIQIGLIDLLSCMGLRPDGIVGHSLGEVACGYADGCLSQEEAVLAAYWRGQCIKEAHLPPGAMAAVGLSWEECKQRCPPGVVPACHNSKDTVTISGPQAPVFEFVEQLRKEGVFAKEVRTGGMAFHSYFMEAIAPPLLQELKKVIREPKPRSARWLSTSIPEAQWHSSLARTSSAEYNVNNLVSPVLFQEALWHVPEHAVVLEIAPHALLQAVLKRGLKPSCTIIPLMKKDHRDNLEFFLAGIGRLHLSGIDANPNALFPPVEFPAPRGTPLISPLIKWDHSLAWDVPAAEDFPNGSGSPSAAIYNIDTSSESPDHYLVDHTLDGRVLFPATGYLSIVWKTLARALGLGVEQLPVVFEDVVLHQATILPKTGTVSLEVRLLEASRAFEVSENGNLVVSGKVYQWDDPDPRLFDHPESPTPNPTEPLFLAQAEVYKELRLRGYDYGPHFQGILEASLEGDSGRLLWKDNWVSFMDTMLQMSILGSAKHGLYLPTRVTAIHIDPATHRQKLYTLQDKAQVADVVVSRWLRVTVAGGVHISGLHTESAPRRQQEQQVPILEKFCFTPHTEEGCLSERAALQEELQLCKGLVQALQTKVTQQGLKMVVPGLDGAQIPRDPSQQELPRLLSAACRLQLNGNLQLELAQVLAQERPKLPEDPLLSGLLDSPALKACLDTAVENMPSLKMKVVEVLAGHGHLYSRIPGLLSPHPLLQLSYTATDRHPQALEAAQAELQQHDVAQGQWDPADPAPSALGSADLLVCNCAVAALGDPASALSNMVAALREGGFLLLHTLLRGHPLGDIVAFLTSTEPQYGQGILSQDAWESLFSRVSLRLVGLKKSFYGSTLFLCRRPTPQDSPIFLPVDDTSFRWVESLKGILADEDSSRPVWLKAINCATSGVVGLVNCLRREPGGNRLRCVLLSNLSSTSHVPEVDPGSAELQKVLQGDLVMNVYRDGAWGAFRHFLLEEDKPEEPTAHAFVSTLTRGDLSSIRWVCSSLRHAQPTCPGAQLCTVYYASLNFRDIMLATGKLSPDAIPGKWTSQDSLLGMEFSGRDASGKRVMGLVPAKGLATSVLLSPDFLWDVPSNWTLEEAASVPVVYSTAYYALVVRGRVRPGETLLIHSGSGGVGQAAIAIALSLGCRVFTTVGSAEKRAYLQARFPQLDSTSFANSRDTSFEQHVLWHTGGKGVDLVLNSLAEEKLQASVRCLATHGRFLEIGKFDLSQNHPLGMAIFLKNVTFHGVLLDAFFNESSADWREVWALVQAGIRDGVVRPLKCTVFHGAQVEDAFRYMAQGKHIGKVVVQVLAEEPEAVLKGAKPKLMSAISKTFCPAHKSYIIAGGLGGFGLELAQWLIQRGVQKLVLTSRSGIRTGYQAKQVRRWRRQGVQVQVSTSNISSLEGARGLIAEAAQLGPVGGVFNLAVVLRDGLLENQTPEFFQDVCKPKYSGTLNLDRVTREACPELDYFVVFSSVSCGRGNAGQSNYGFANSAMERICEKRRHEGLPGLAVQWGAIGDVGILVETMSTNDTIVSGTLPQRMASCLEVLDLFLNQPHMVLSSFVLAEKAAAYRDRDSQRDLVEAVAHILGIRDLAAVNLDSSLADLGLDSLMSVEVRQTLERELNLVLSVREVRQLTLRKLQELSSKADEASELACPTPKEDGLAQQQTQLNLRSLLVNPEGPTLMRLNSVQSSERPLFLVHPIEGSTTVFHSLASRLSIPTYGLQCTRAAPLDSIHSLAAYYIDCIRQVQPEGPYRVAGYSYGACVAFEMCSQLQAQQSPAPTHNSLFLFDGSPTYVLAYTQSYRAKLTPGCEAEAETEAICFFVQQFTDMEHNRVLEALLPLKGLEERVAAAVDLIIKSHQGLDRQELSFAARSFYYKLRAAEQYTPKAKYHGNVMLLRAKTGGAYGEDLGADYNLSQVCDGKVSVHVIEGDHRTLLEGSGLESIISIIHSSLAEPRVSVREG
ADAM10 inh = inhibits human ADAM10 | inhibition, % at 7 µM | 370,000 tested, 0.62% active | recombinant ADAM10, EDANS/DABCYL FRET peptide cleavage, 3 h;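 active means inhibition above a per-campaign cutoff equal to the mean of compounds falling between control-based bounds plus 3 SD, cut at about 20% in these data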
ADAM17 inh = inhibits human ADAM17; P78536; recombinant ADAM17, EDANS/DABCYL FRET peptide cleavage; inhibition, % at 6.95 µM; 370,000 tested, 0.83% active; AID 720648;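 active means inhibition above the mean of compounds lying between control limits plus 3 SD, set per campaign, cut at about 8.5% in these data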
hGIII sPLA2 conf = human GIII-sPLA2 inhibition, confirmation; shares compounds with HGIII-sPLA2 inh; recombinant hGIII-sPLA2, BODIPY PC-A2 QFRET fluorescence; inhibition, % at 12.2 µM; 2,000 tested, 34% active; AID 743280;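 active means mean inhibition across triplicates above the hit cutoff set in the earlier primary screen, cut at about 19% in these data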
535nm interf = optically interferes with 535nm fluorescence in sPLA2 counter-screen. shares compounds with HGIII-sPLA2 inh. BODIPY FL product fluorescence interference, QFRET. inhibition, % at 12.2 µM. 2,000 tested, 8.5% active. AID 743282;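 active means average inhibition above the solvent-only control mean plus 3 SD, cut at about 6% in these data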
535nm interf DR = interferes with 535nm fluorescence in dose response counter-screen; 240 tested, under 10 active; IC50, µM; shares compounds with HGIII-sPLA2 inh; BODIPY FL product fluorescence interference, cell-free;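 active means IC50 at or below 10 µM; inactive means IC50 above 10 µM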
A number is an active result; i = inactive; nt = not tested or not shown; ! = not active in a repeat. Only some compounds are listed: those with a hit (about 4.3% of all), similar ones and a draw of the others.

SMILES | NR3A LBD binder | HGIII-sPLA2 inh | FAS TE block | ADAM10 inh | ADAM17 inh | hGIII sPLA2 conf | 535nm interf | others
COc1ccc2c(c1)-c1c(ssc1=S)C(C)(C)N2C(=O)CSC1=NCCS1 | i | i | i | i | i | nt | nt
CCOC(=O)CCC(NC(=O)CCCC(=O)NC(CCC(=O)OCC)C(=O)OCC)C(=O)OCC (configuration not stated) | i | 22 | i | i | i | i | i
Cc1cc(C)[n+]2n1C(=O)C(c1ccccc1)=C2[O-] | i | 21! | i | i | i | i | i
CCNC(=O)N1CCN(c2ccc(N3CCN(C(=O)NCC)[C@@H](C)C3)c(C)c2)[C@@H](C)C1 | nt | i | nt | i | i | nt | nt
COc1cccc(/C=N/n2c(-c3cc(C)[nH]n3)n[nH]c2=S)c1 | i | 19.4 | i | i | i | 22.5 | i
COc1ccc(CN2CCN(c3ncccn3)CC2)c(C)c1C | i | i | i | i | i | nt | nt
COc1ccc(N(Cc2ccccc2)S(=O)(=O)c2cccc(C(=O)Nc3ccccn3)c2)cc1 | i | i | i | i | i | nt | nt
O=C(NC(c1ccc(Cl)cc1)c1c(O)ccc2ccccc12)c1ccccc1 (configuration not stated) | i | i | i | i | i | nt | nt
CN(CCC#N)C(=O)COC(=O)/C=C/c1cccs1 | i | 19.8 | i | i | i | i | i
CCC(C)[C@H](NC(=O)[C@H](Cc1ccccc1)NC(=O)OC(C)(C)C)C(=O)NCc1ccccc1Br (some centres not stated) | nt | 20 | nt | i | i | i | i
CC1CCCC(NC(=O)COC(=O)/C=C/c2ccc([N+](=O)[O-])cc2)C1C (configuration not stated) | i | 19 | i | i | i | i | i
CN(Cc1ccccc1)S(=O)(=O)c1cccc(C(=O)OCc2ccc(C(F)(F)F)cc2)c1 | nt | i | nt | i | i | nt | nt
Cc1csc(Nc2cccc3ccccc23)n1 | i | i | i | i | i | nt | nt
O=C(Cc1ccccc1)Nc1ccc(NC(=O)c2ccc(Br)cc2)cc1 | i | i | i | i | i | nt | nt
COc1ccc(OC)c(NC(=O)COC(=O)CCCN=C2NS(=O)(=O)c3ccccc32)c1 | i | 20.4 | i | i | i | i | i
O=C(Nc1ccc(NS(=O)(=O)c2ccccc2)cc1)c1ccc(Cl)cc1 | i | i | i | i | i | nt | nt
CCOc1ccc(/C=C2/C(=O)N(c3ccc(OC)cc3)C(=S)N2CC(=O)OC)cc1OCC | i | i | i | i | i | nt | nt
CCOc1ccc2c(c1)C(=O)C(=O)N2CC1COc2ccccc2O1 (configuration not stated) | i | i | i | i | i | nt | nt
Cc1ccc2c(c1)C1CS(=O)(=O)N(CCc3ccccc3)C(=O)N1C2 (configuration not stated) | nt | 19 | nt | i | i | i | i
Cc1ccc(OCC(=O)Nc2ccc3c(c2)OCO3)c(C)c1 | i | i | i | i | i | nt | nt
CCCCN1C(=O)Cc2c1nc(N)c1c(N)nc(N(CCC)CCC)c(C#N)c21 | i | 28 | i | i | i | i | i
CCC(C)Cn1cnc2c(Sc3c([N+](=O)[O-])ncn3C)nc(N)nc21 (configuration not stated) | i | i | i | i | i | nt | nt
CCCCCNC(=O)C(c1cccc2ccccc12)n1c(=O)c(-c2ccco2)nc2ccccc21 (configuration not stated) | nt | 22.4 | nt | i | i | i | i
COCc1c(C(=O)N/N=C\c2ccccn2)nnn1-c1nonc1N | i | i | i | i | i | nt | nt
O=c1c(-c2n[nH]c(=S)n2-c2ccccc2)cccn1Cc1cccc(Cl)c1 | i | 21.6 | i | i | i | 21.6 | i
SMILES | NR3A LBD binder | HGIII-sPLA2 inh | FAS TE block | ADAM10 inh | ADAM17 inh | hGIII sPLA2 conf | 535nm interf | others
O=C(CN1C(=O)CCSc2ccccc21)Nc1cccc(Cl)c1F | nt | i | nt | i | i | nt | nt
O=[N+]([O-])c1ccccc1C=NNC(=S)NN=Cc1ccccc1[N+](=O)[O-] | i | 24 | i | i | i | 49 | 7.3
Cc1cccc(NC(=O)NNC(=O)c2ccc3ccccc3c2O)c1 | i | 29 | i | i | i | 30 | i | 535nm interf DR=i
O=C(C1CC1)N1CCc2cc(Br)c(S(=O)(=O)NCCCN3CCCCC3)cc21 | nt | i | nt | i | i | nt | nt
CC(C)C[C@@H]1NC(=O)[C@H]2C[C@]3(c4ccccc4)c4ccccc4N[C@H]3N2C1=O | nt | i | nt | i | i | nt | nt
CN(C)c1ccc(C=c2c3ccccc3n3c2c2c([n+]3C)CCCC2)cc1 | i | 38.8 | i | i | i | 49.0 | i | 535nm interf DR=i
COc1ccc(C2C(C(=O)Nc3cc(OC)ccc3OC)CCC(=O)N2c2ccc(OC)cc2)cc1 (configuration not stated) | nt | i | nt | i | i | nt | nt
O=C(O)C(Cc1ccccc1)N1C(=O)c2ccccc2C1=O (configuration not stated) | i | i | i | i | i | nt | nt
O=C1Nc2c(Cl)cc(Cl)cc2C12Nc1ccccc1S2 (configuration not stated) | nt | i | nt | i | i | nt | nt
Cc1ccc(NC(=S)NNC(=O)CSc2nnc(-c3ccc(C)cc3)n2C2CCCCC2)cc1 | nt | 24.1 | nt | i | i | i | i
C=CCN1C(=O)[C@@H](CC(=O)NCc2ccccc2)[C@]2(C(=O)OCC)CCCCC/C=C/12 | nt | i | nt | i | i | nt | nt
Cc1nc2ccccn2c1C(=O)N=Nc1c(O)n(CCC(C)C)c2ccccc12 | i | 22 | i | i | i | i | i
CCOc1ccc2c(c1)-c1c(ssc1=S)C(C)(C)N2C(=O)c1ccco1 | i | 21 | i | i | i | 36 | i | 535nm interf DR=i
Oc1ccc(-c2csc(Nc3cccc4ccccc34)n2)cc1O | i | 21.2 | i | i | i | i | 11.0
O=C(Nc1ccccc1C(=O)O)c1ccccc1 | i | i | i | i | i | nt | nt
COc1cccc2c(NCc3ccccc3)nc(-n3c(N)nc4ccccc43)nc12 | nt | i | nt | i | i | nt | nt
COC(=O)[C@]12C[C@H](CC(=O)NCc3cccc(C(F)(F)F)c3)C(=O)N(Cc3cccc4ccccc34)C1=C[C@H](COCc1ccccc1)O[C@@H]2C | nt | i | nt | i | i | nt | nt
N#Cc1ccc(C(=O)Nc2nc3ccccc3[nH]2)cc1 | i | 23 | i | i | i | i | i
CCN1C(=O)/C(=C\C=C2/C=CC=CN2CC)SC1=S | i | 25 | i | i | i | 27 | i
C[C@@H]1CN([C@H](C)CO)C(=O)CCCn2nncc2CO[C@H]1CN(C)C(=O)Nc1cccc(Oc2ccccn2)c1 | nt | 20.3 | i | i | i | i | i
CCSC1=NCCN1S(=O)(=O)c1ccc(Cl)cc1 | i | 22.0 | i | i | i | i | i
COC(=O)c1sccc1NC(=S)Nc1cc(C)cc(C)c1 | i | 23 | i | i | i | i | i
